Source: the supplement of paper PMC8975748
Counter-ions that a name gives are not always drawn.

system: Saccharomyces cerevisiae BY4741 SeMeCo community; assay: z-score of subpopulation abundance vs DMSO median, subpopulation auxotrophic for M; higher = larger share of this subpopulation than in DMSO controls; conditions: 10 µM; 24 h; SM minimal medium; subpopulation (auxotrophy): M
In short: (§1)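 Cells of a Saccharomyces cerevisiae BY4741 community, carrying four plasmids that each restored one auxotrophy and encoded a distinct fluorescent protein, were pre-grown overnight to OD600 1.0 and diluted to 0.3. A 70 µl volume was added to 384-well plates acoustically predosed with library drugs (10 µM final) and grown 24 h in minimal SM medium. After paraformaldehyde fixation, automated confocal microscopy was used, with single-auxotroph fluorescent strains for thresholds and autofluorescence correction. The abundance of each subpopulation was scored as a z-score against the vehicle-well median.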

In order of falling “z-score of subpopulation abundance” value:
1. CSCC1CN(/N=C/c2ccc([N+](=O)[O-])o2)C(=O)O1 (stereo not given) [Nifuratel]  3.2
2. COC(=O)C1=C(C#N)NC(C)=C(C(=O)OC(C)C)C1c1cccc([N+](=O)[O-])c1 (stereo not given) [Nilvadipine]  1.61
3. COc1ccc(C(Cl)=C(c2ccc(OC)cc2)c2ccc(OC)cc2)cc1 [Chlorotrianisene]  1.26
4. CN1[C@@H](CC(=O)c2ccccc2)CCC[C@H]1C[C@H](O)c1ccccc1 [Lobeline hydrochloride]  1.16
5. CCn1cc(C(=O)O)c(=O)c2cc(F)c(N3CCNCC3)cc21 [Norfloxacin]  0.77
6. COc1ccc(C(=O)NCc2ccc(OCCN(C)C)cc2)cc1OC [Itopride hydrochloride]  0.65
7. CC[N+](CC)(CC)CCOc1cccc(OCC[N+](CC)(CC)CC)c1OCC[N+](CC)(CC)CC [Gallamine Triethiodide]  0.42
8. CCC(C)n1ncn(-c2ccc(N3CCN(c4ccc(OCC5COC(Cn6cncn6)(c6ccc(Cl)cc6Cl)O5)cc4)CC3)cc2)c1=O (stereo not given) [Itraconazole]  0.3
9. OC[C@H]1O[C@H](OCC2O[C@@H](O)[C@H](O)[C@@H](O)[C@@H]2O)[C@H](O)[C@@H](O)[C@H]1O (stereo not given in full) [Melibiose]  0.28
10. CN1CCC(=C2c3ccccc3CCc3sccc32)CC1 [Pizotifen Malate]  0.26
11. CC(=O)O[C@]1(C(C)=O)CC[C@H]2[C@@H]3C[C@H](C)C4=CC(=O)CC[C@]4(C)[C@H]3CC[C@@]21C [Medroxyprogesterone acetate]  0.21
12. O=C(c1ccc(F)cc1)C1CCN(CCn2c(=O)[nH]c3ccccc3c2=O)CC1 [Ketanserin]  0.03
13. O=C(CCCN1CCN(c2ccccn2)CC1)c1ccc(F)cc1 [Azaperone]  0
14. Cc1c(OCC(F)(F)F)ccnc1C[S@@+]([O-])c1nc2ccccc2[nH]1 [Dexlansoprazole]  -0.04
15. CC1(C)S[C@@H]2[C@H](NC(=O)[C@H](NC(=O)N3CCN(S(C)(=O)=O)C3=O)c3ccccc3)C(=O)N2[C@H]1C(=O)O [Mezlocillin Sodium]  -0.07
16. Cc1onc(-c2c(Cl)cccc2Cl)c1C(=O)N[C@@H]1C(=O)N2[C@@H]1SC(C)(C)[C@@H]2C(=O)O [Dicloxacillin Sodium]  -0.23
17. Cc1nc(C)c(Cl)c(O)c1Cl [Clopidol]  -0.51
18. C=CC[N+]1([C@H]2C[C@H]3[C@@H]4CC[C@H]5C[C@H](O)[C@@H](N6CCOCC6)C[C@]5(C)[C@H]4CC[C@]3(C)[C@H]2OC(C)=O)CCCC1 [Rocuronium Bromide]  -1.19
19. C[N+](C)(C)CCO.[Cl-] [Choline Chloride]  -1.56
20. C(=C\c1ccccc1)/CN1CCN(C(c2ccccc2)c2ccccc2)CC1 [Cinnarizine]  -1.68

system: Saccharomyces cerevisiae BY4741 SeMeCo community; assay: z-score of subpopulation abundance vs DMSO median, subpopulation auxotrophic for U; higher = larger share of this subpopulation than in DMSO controls; conditions: 10 µM; 24 h; SM minimal medium; subpopulation (auxotrophy): U
In short: as §1

In order of rising “z-score of subpopulation abundance” value:
1. CSCC1CN(/N=C/c2ccc([N+](=O)[O-])o2)C(=O)O1 (stereo not given) [Nifuratel]  -7.52
2. O=C1CN(/N=C/c2ccc(-c3ccc([N+](=O)[O-])cc3)o2)C(=O)N1 [Dantrolene sodium]  -3.65
3. CC[C@@H]1/C=C(\C)C[C@H](C)C[C@H](OC)[C@H]2O[C@@](O)(C(=O)C(=O)N3CCCC[C@H]3C(=O)O[C@H](/C(C)=C/[C@@H]3CC[C@H](Cl)[C@H](OC)C3)[C@H](C)[C@@H](O)CC1=O)[C@H](C)C[C@@H]2OC [Pimecrolimus]  -1.72
4. COC(=O)C1=C(C#N)NC(C)=C(C(=O)OC(C)C)C1c1cccc([N+](=O)[O-])c1 (stereo not given) [Nilvadipine]  -1.16
5. CCC(C)n1ncn(-c2ccc(N3CCN(c4ccc(OCC5COC(Cn6cncn6)(c6ccc(Cl)cc6Cl)O5)cc4)CC3)cc2)c1=O (stereo not given) [Itraconazole]  -0.83
6. CN1CCC(=C2c3ccccc3CCc3sccc32)CC1 [Pizotifen Malate]  -0.76
7. CCn1cc(C(=O)O)c(=O)c2cc(F)c(N3CCNCC3)cc21 [Norfloxacin]  -0.7
8. COc1cc(NS(=O)(=O)c2ccc(N)cc2)nc(OC)n1 [SulfadiMethoxine sodium]  -0.68
9. Cc1c(OCC(F)(F)F)ccnc1C[S@@+]([O-])c1nc2ccccc2[nH]1 [Dexlansoprazole]  -0.65
10. C=CC[N+]1([C@H]2C[C@H]3[C@@H]4CC[C@H]5C[C@H](O)[C@@H](N6CCOCC6)C[C@]5(C)[C@H]4CC[C@]3(C)[C@H]2OC(C)=O)CCCC1 [Rocuronium Bromide]  -0.5
11. COc1ccc(C(=O)NCc2ccc(OCCN(C)C)cc2)cc1OC [Itopride hydrochloride]  -0.45
12. CC(C(=O)O)c1ccc(C(=O)c2cccs2)cc1 (stereo not given) [Suprofen]  -0.1
13. Cc1nc(C)c(Cl)c(O)c1Cl [Clopidol]  -0.09
14. CC1(C)S[C@@H]2[C@H](NC(=O)[C@H](NC(=O)N3CCN(S(C)(=O)=O)C3=O)c3ccccc3)C(=O)N2[C@H]1C(=O)O [Mezlocillin Sodium]  0
15. CCN1CCN(c2cc3c(cc2F)c(=O)c(C(=O)O)cn3C2CC2)CC1 [Enrofloxacin]  0.01
16. O=C(c1ccc(F)cc1)C1CCN(CCn2c(=O)[nH]c3ccccc3c2=O)CC1 [Ketanserin]  0.03
17. O=C(CCCN1CCN(c2ccccn2)CC1)c1ccc(F)cc1 [Azaperone]  0.07
18. Nc1c(CC(=O)O)cccc1C(=O)c1ccccc1 [Amfenac Sodium Monohydrate]  0.11
19. COc1ccc(C(Cl)=C(c2ccc(OC)cc2)c2ccc(OC)cc2)cc1 [Chlorotrianisene]  0.17
20. CN1CCOC(c2ccccc2)c2ccccc2C1 (stereo not given) [Nefopam HCl]  0.26
21. CC(=O)O[C@]1(C(C)=O)CC[C@H]2[C@@H]3C[C@H](C)C4=CC(=O)CC[C@]4(C)[C@H]3CC[C@@]21C [Medroxyprogesterone acetate]  0.34
22. CN1[C@@H](CC(=O)c2ccccc2)CCC[C@H]1C[C@H](O)c1ccccc1 [Lobeline hydrochloride]  0.36
23. N=C(N)NC(=N)N1CCOCC1 [Moroxydine HCl]  0.43
24. CN1CCN(c2c(F)cc3c(=O)c(C(=O)O)cn4c3c2OCN4C)CC1 [Marbofloxacin]  0.59
25. OC[C@H]1O[C@H](OCC2O[C@@H](O)[C@H](O)[C@@H](O)[C@@H]2O)[C@H](O)[C@@H](O)[C@H]1O (stereo not given in full) [Melibiose]  0.61
26. CCc1cccc2c3c([nH]c12)C(CC)(CC(=O)O)OCC3 (stereo not given) [Etodolac]  0.62
27. COc1ccc(C(C)=O)c(O)c1 [Paeonol]  0.71
28. NC[C@H]1O[C@H](O[C@H]2[C@H](O)[C@@H](O[C@H]3O[C@H](CO)[C@@H](O)[C@H](N)[C@H]3O)[C@H](N)C[C@@H]2N)[C@H](N)C[C@@H]1O [Tobramycin]  0.79
29. CC1=CC[C@@](O)(C(C)C)CC1 [Terpinen-4-ol]  0.8
30. C[N+](C)(C)CCO.[Cl-] [Choline Chloride]  0.8
31. CN(C)CCC=C1c2ccccc2C=Cc2ccccc21 [Cyclobenzaprine HCl]  1.16
32. C(=C\c1ccccc1)/CN1CCN(C(c2ccccc2)c2ccccc2)CC1 [Cinnarizine]  1.39
33. Cc1cc(-c2ccc(/N=N/c3ccc4c(S(=O)(=O)O)cc(S(=O)(=O)O)c(N)c4c3O)c(C)c2)ccc1/N=N/c1ccc2c(S(=O)(=O)O)cc(S(=O)(=O)O)c(N)c2c1O [Evans Blue]  1.78
34. CO[C@H]1C[C@@H]2CC[C@@H](C)[C@@](O)(O2)C(=O)C(=O)N2CCCC[C@H]2C(=O)O[C@H]([C@H](C)C[C@@H]2CC[C@@H](OP(C)(C)=O)[C@H](OC)C2)CC(=O)[C@H](C)/C=C(\C)[C@@H](O)[C@@H](OC)C(=O)[C@H](C)C[C@H](C)/C=C/C=C/C=C/1C [Ridaforolimus (Deforolimus, MK-8669)]  3.51
35. COc1cccc2c1C(=O)c1c(O)c3c(c(O)c1C2=O)C[C@@](O)(C(=O)CO)C[C@@H]3O[C@H]1C[C@H](N)[C@H](O[C@@H]2CCCCO2)[C@H](C)O1 [Pirarubicin]  5.25
